# Assay results published in PubChem BioAssay (NCATS).
# Inconclusive results are not listed. Entries that show only a call come without a potency. Active and inactive are the calls of the source. Calls come from the whole dose curve; as a rule, active = well fitted curve in the direction sought with a large enough effect; inconclusive = small, poorly fitted or top-dose-only effect, or another doubt; inactive = no such curve, though single readings can be large; an effect the other way counts as inactive or inconclusive.
# Experiments:
# [1] = target: ATP-dependent 6-phosphofructokinase (Trypanosoma brucei brucei) (UniProt O15648); assay: qHTS Assay to Find Inhibitors of T. brucei phosphofructokinase: hit validation (AID 492961);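 note: luminescence reports ADP formed as PFK phosphorylates fructose-6-phosphate with ATP; series mostly up to about 51 µM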
# ATP-dependent 6-phosphofructokinase (Trypanosoma brucei brucei), sequence (O15648 whole entry, looked up): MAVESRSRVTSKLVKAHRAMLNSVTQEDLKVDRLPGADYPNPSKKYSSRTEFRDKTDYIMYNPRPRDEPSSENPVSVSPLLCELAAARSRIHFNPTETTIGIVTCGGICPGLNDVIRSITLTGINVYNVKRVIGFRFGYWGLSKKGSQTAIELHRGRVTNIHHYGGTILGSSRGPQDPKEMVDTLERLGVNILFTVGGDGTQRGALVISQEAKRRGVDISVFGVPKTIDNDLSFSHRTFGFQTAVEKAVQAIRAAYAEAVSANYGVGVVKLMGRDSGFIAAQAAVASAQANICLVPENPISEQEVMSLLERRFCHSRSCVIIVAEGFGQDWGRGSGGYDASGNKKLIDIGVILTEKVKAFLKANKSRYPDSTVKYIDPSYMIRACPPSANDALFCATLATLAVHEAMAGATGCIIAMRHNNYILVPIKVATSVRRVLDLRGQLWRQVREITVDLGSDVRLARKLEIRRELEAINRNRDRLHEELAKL
# Summary of the method: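 PFK 1.25 nM, F6P 0.5 mM, ATP 0.1 mM, MgCl2 5 mM, 0.1 M TEA pH 8.0, Tween20 0.01%, BSA 0.1%; 45 min RT. ADP-Glo two-step detection, luminescence. qHTS titration; curve fitting with curve-class categorization.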
# [2] = target: Ubiquitin carboxyl-terminal hydrolase 1 (Homo sapiens) (UniProt O94782); assay: Inhibitors of USP1/UAF1: Pilot qHTS (AID 504865);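 note: rhodamine fluorescence freed from ubiquitin-rhodamine substrate followed over time; top concentration of the series differs between compounds; nearly all actives have a fitted effect of over 35% in size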
# Ubiquitin carboxyl-terminal hydrolase 1 (Homo sapiens), sequence (O94782 whole entry, looked up): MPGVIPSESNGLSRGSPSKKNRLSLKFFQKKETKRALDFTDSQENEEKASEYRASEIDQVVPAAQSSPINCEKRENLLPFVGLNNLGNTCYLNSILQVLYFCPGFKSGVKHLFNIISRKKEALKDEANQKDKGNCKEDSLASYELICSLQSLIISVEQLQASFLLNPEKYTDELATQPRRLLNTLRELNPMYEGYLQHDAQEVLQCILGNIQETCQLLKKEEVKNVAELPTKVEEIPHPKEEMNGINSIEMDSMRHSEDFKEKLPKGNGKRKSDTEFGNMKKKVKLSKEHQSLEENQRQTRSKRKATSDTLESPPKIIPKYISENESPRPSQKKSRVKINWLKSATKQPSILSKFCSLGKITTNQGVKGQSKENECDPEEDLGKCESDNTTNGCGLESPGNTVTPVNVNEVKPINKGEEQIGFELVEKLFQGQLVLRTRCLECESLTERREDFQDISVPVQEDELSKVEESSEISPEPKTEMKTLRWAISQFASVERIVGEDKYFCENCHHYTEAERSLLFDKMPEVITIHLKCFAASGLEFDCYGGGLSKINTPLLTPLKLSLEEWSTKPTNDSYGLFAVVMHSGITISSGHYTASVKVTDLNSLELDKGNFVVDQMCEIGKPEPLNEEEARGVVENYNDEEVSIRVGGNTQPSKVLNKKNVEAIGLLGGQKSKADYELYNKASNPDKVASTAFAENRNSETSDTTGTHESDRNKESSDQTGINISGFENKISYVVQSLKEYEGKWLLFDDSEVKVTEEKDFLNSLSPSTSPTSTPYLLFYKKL
# Summary of the method: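 USP1/UAF1 complex (1nM) preincubated with compound 15 min at room temperature, then Ub-Rho substrate (150nM final) added. Fluorescence read kinetically at 480/540 nm, 6 reads every 60 seconds. Buffer: 50mM HEPES pH 7.8, 0.5mM EDTA, 0.1 mg/ml BSA, 1mM TCEP, 0.01% Tween-20.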
Compound,outcome [1],Potency [2]
O=C(O)CNC(=O)c1ccccc1I,inactive,inactive
O=C(c1ccccc1)C(O)c1ccccc1 (stereo unspecified),,inactive
O=C(O)COC(=O)Cc1ccccc1Nc1c(Cl)cccc1Cl,,inactive
Cc1cccc(C(=O)O)c1O,,inactive
Cc1cc(-n2nc3ccc(Cl)cc3n2)c(O)c(C(C)(C)C)c1,,inactive
